Vaccinia Venus – vaccinia inhibition (Venus reporter); 330,000 tested, 0.46% active; Potency, µM (highest dose often 36.5 µM), for the others: at the highest dose activity change, negative = inhibition, usual class: inhibitors; Vaccinia virus Venus reporter expression, fluorescence; AID 720580; calls by dose curve; tested in A549 cells; also: potency is read from the fitted curve at half-maximal effect; nearly all actives have a fitted effect of over 30% in size
FMDV antiviral – blocks foot and mouth disease virus | FMDV antiviral cell-based qHTS | Potency, µM (series often up to 57.9 µM), for the others: top-dose activity change, negative = inhibition, most hits filed as inhibitors | 410,000 tested, 1.2% active; calls by dose curve; tested in HEK293T cells; also: read-out not given here; potency is read from the fitted curve at half-maximal effect; nearly all actives have a fitted effect of over 45% in size
Vaccinia mCherry – vaccinia inhibition (mCherry reporter). 310,000 tested, 0.63% active. Vaccinia virus mCherry reporter infection, fluorescence. Potency, µM (doses to about 36.5 µM), for inactives: at the highest dose activity change, negative = inhibition, most hits filed as inhibitors; calls by dose curve; tested in A549 cells; also: potency is read from the fitted curve at half-maximal effect; nearly all actives have a fitted effect of over 35% in size
HCV inhibitor – HCV inhibition; Huh7.5.1 HCVcc-Cre infection, luciferase reporter, 44 h; Potency, µM (top dose mostly 41.8 µM), for the others: at the top dose activity change, negative = inhibition, actives largely listed as inhibitors; 340,000 tested, 3.4% active; active = well fitted inhibition curve with a large enough effect; inconclusive = small, poorly fitted or top-dose-only effect, or another doubt; inactive = no such curve, though single readings can be large or run the other way; also: potency is read from the fitted curve at half-maximal effect
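Infectious HCVcc-Cre (~0.5 moi) was added to cells just after compound, with cells seeded 4 h earlier at 1,000 per well. Luciferase activity after 44 h culture reported infection; substrate was incubated 15 min at room temperature before reading.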
HCMV inh – blocks human cytomegalovirus replication; HFF cells, HCMV-luciferase reporter, 72 h; stronger effect = lower value; activity change, negative = inhibition, % at 57.5 µM; 410,000 tested, 4.5% active; in the data active = activity change below about -60%; inconclusive = no clear call, values can overlap the other calls; inactive = above about -39%
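Inhibition of viral replication was scored as loss of reporter luminescence in HFFs infected with HCMV-luciferase (MOI 1 PFU/cell) for 72 h; compounds tested at 2 doses, normalized to buffer and Salinomycin controls.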
Numbers without * were called inactive; i = inactive; u = inconclusive; x = no result shown; [ ] = dose if it differs, or a comment. Rows were chosen to be rich in hits. Some 7.3% of all compounds tested hit in one or more screens of this group. % is scaled to controls: 0 for no effect and ±100 for the full control effect.

SMILES	Vaccinia Venus	FMDV antiviral	Vaccinia mCherry	HCV inhibitor	HCMV inh
O=C(NCCCN1CCN(c2ccccc2)CC1)c1nnc(Cc2c(F)cccc2Cl)o1	-7.7%	-22.5%	-7.5%	x	-12.5
Cc1c(C(=O)NCCNc2ncc(C(F)(F)F)cc2Cl)cccc1[N+](=O)[O-]	-12.5%	-14.2%	-0.5%	11.2µM*	-7.8
COc1cccc(-n2sc3c(c2=S)-c2cc(OC)ccc2NC3(C)C)c1	u	-28.4%	u	10µM*	-24.5
N=c1n(Cc2ccccc2)c2ccccc2n1Cc1ccccc1	u	0.0%	-31.4%	u	u
CC(=O)c1cccc(NC(=O)Cn2c(=O)c(CNc3ccc(C)cc3)cc3cc4c(cc32)OCCO4)c1	7.1%	36.0%	-2.6%	x	22.4
CCCN(CCC)CCCNC(=O)c1cc2c(-c3ccc(Cl)cc3)nn(C)c2s1	-22.1%	-23.3%	u	x	-89.3*
CC(=O)Nc1ccc(OCCOc2ccc([N+](=O)[O-])cc2)cc1	-15.3%	-14.3%	i	-26.4%	-72.1*
CNC(=O)c1c(NC(=O)c2ccco2)sc2c1CCCC2	-15.0%	12.7%	-9.2%	14.1µM*	48.4
COc1ccc(Br)cc1CN1CCCC(C(=O)N2CCCCCC2)C1 (stereo unspecified)	-26.2%	u	x	3.16µM*	-14.1
Cc1ccccc1-c1nc(-c2ccccn2)no1	8.7%	6.31µM*	0.3%	4.8%	-7.9
NS(=O)(=O)c1ccc(NC(=O)CCC(=O)c2cccs2)cc1	x	-2.6%	x	12.1%	18.7
COc1ccc(C2NCCc3c2[nH]c2ccccc32)cc1CN1CCc2cc(OC)c(OC)cc2C1C (stereo unspecified)	-11.7%	-15.1%	u	11.2µM*	x
COc1ccc(CNC(=O)C(CCSC)NS(=O)(=O)c2ccc3c(c2)oc(=O)n3C)cc1 (stereo unspecified)	-6.2%	-3.3%	i	x	15.0
CCc1ccc2[nH]c(=O)c(CN(Cc3ccccc3OC)C(=O)Nc3ccccc3OC)cc2c1	x	-27.6%	x	7.94µM*	-24.1
COc1cccc(/C=C/C(=O)c2ccc3c(c2)OCO3)c1OC	u	26.2%	12.6µM*	-6.9%	x
CCCOc1ncnc2c1[nH]c1ccccc12	x	u	x	u	-84.9*
CC(C)(C)OC(=O)N1CCN(c2ccc(CNC(=O)c3ccc(Cl)cc3)cc2)CC1	x	25.1µM*	x	u	-95.2*
Cc1ccc2nc(-c3ccc(Cl)c(NC(=O)c4ccc5c(c4)OCCO5)c3)oc2c1	20.9%	61.1%	-2.7%	x	8.2
COc1cccc(CNC(=O)Cn2ccc3cc(S(=O)(=O)N4CCCCCC4)ccc32)c1	x	-14.8%	x	12.6µM*	-31.6
CN(C)c1ccc(C2C=C(c3ccc(Cl)cc3OC(F)F)Nc3ncnn32)cc1 (stereo unspecified)	u	-22.4%	x	10µM*	-21.7
O=[N+]([O-])c1cc(CN2CCN(c3cccc(C(F)(F)F)c3)CC2)c2cccnc2c1O	-22.9%	-14.8%	-20.0%	3.98µM*	-76.3*
C/C(CC(=O)Nc1cc(C)ccn1)=N\NC(=O)c1cccc(C)c1	x	33.2%	x	7.5%	-4.0
O=S(=O)(c1ccc(N2CCN(Cc3ccccc3)CC2)nc1)N1CCCC1	x	-28.2%	x	-28.8%	-34.9
N=c1ccn2c(n1)OC1C(O)C(CO)OC12 (stereo unspecified)	u	2.9%	28.2µM*	-29.2%	-99.7*
CC1CCCN(CCCNC(=O)c2ccc3c(c2)N(Cc2ccc(F)cc2)C(=O)c2ccccc2S3=O)C1 (stereo unspecified)	u	-15.6%	u	u	-21.9
SMILES	Vaccinia Venus	FMDV antiviral	Vaccinia mCherry	HCV inhibitor	HCMV inh
CC(C)CCNC(=O)C(c1ccc(O)cc1)N(C(=O)C1COc2ccccc2O1)c1cccc(O)c1 (stereo unspecified)	-14.2%	1.5%	i	-25.0%	-63.4*
S=C(NC1CC1)NC1CCCc2ccccc21 (stereo unspecified)	x	-3.5%	x	3.1%	-61.6*
O=C(NCCS(=O)(=O)N1CCN(c2ccccc2F)CC1)C(c1ccccc1)c1ccccc1	-13.1%	-9.7%	-17.5%	x	-27.8
O=C(NCC(c1ccc(F)cc1)N1CCOCC1)c1ccc([N+](=O)[O-])o1 (stereo unspecified)	-26.0%	-10.8%	-21.7%	u	-87.1*
Cc1ccc(NC(=O)c2ccc(F)c(S(=O)(=O)N3CCOCC3)c2)cc1F	-24.7%	u	u	x	-68.6*
Cc1cc(C)cc(N2CC(c3nc(-c4ccccc4C)no3)CC2=O)c1 (stereo unspecified)	-5.4%	-13.1%	-6.4%	x	3.1
CCCC(=O)NC(c1ccc(OC)c(OC)c1)c1c(O)ccc2ccccc12 (stereo unspecified)	-10.1%	31.1%	-18.1%	x	45.0
COc1ccc(C(=O)NCc2nnnn2-c2ccc(C)c(C)c2)cc1	-9.1%[7.34 µM]	-1.8%	-17.4%[7.34 µM]	x	-34.2
COc1ccc(C(=O)Nc2nc(-c3nnn(-c4ccc(F)cc4F)c3C)ns2)cc1	u	u	u	x	-103.8*
O=C(NC1CCCc2c1cnn2-c1ccc(F)cc1F)c1ccccc1N1CCOCC1 (stereo unspecified)	-15.4%	-18.8%	-4.7%	x	-75.2*
COc1ccccc1OC(C)C(=O)N1CC(=O)Nc2ccccc21 (stereo unspecified)	8.2%	-2.3%	-1.0%	-17.4%	-72.2*
O=C(O)/C=C/C(=O)Nc1ccccc1-c1ccccc1NC(=O)/C=C/C(=O)O	-3.2%	-3.5%	-17.7%	25.6%	-14.6
COc1ccc(Oc2ccc3c(-c4ccccc4F)noc3n2)c(F)c1	x	x	x	x	0.4
COCCCNC(=O)/C(C#N)=C/c1cccc(NC(=O)c2ccccc2Cl)c1	-5.4%	-16.6%	-0.6%	-2.0%	25.3
O=C1CN(C(=O)CSc2nc(-c3ccc(Cl)cc3)cs2)c2ccccc2N1	u	u	u	14.1µM*	u
COc1cccc(CNC(=O)Cc2ccc(NC(=O)N3CCSc4ncccc43)cc2)c1OC	-13.9%	-13.8%	-7.6%	x	0.0
Cc1ccc(O)c(C(=O)C=Cc2ccccc2)c1	-5.5%	35.5µM*	-2.8%	u	8.0
O=S1(=O)N[C@@H](Cc2ccccc2)COc2cc(NC3CC3)ccc21	x	x	x	x	-8.5
CC(C)Cn1nc(NC(=O)C(C)(C)C)c2cc3ccccc3nc21	x	-15.2%	x	-9.5%	u
COc1ccc(C=CC(=O)c2cc(O)ccc2O)cc1	-23.8%	25.5%	7.94µM*	u	u
COc1cc(OC)c(OC)cc1/C=C/c1ccnc2ccccc12	-26.3%	-16.6%	u	-3.6%	u
Cc1ccc(NS(=O)(=O)c2cnc(N)nc2)c(C)c1	-8.5%	-8.0%	-11.6%	x	-27.9
CCCc1cc(-c2[nH]ncc2-c2ccc(C(=O)OCC)o2)c(O)cc1O	u	x	u	u	-62.0*
Cc1ccc(NC(=O)c2oc3ccc(S(=O)(=O)N4CCC5(CC4)OCCO5)cc3c2C)cc1Cl	-10.1%	-22.6%	-3.5%	x	-18.5
COc1cccc(COc2ccc3c(C)cc(=O)oc3c2)c1	-13.4%	28.4%	-23.8%	-41.9%	68.1
COc1ccc(-c2sc3cc4c(cc3c2C#Cc2cncn2C)OCO4)cc1	-20.3%	3.2%	u	5.01µM*	-3.4
